Assay results taken from PubChem BioAssay (NCATS).
Results filed as inconclusive are left out. Activity calls are given as the source filed them. Unless noted, calls come from the whole dose curve.

Columns and labels:
[1] = biological target: Glucocorticoid receptor (Homo sapiens) (UniProt P04150); experiment: qHTS assay for small molecule agonists of glucocorticoid receptor signaling (AID 588532; active = well fitted curve in the direction sought with a large enough effect in the signal ratio, with a control signal flat; the % refers to the signal ratio;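 note: 100% = dexamethasone at 0.1 µM and 0% = DMSO only wells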); details: HeLa MMTV-bla, beta-lactamase ratio, agonist, 18 h; activation: stronger effect = higher value, percent of dexamethasone control, DMSO zero
Method in brief: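 Using MMTV-bla HeLa cells in medium with 1% stripped FBS and 25 mM HEPES, compounds were titrated and incubated overnight-length (18 h). Beta-lactamase cleavage of CCF4 was quantified by dual-emission fluorescence.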

[2] = biological target: Glucocorticoid receptor (Homo sapiens) (UniProt P04150); experiment: qHTS assay for small molecule antagonists of glucocorticoid receptor signaling (AID 588533; active = well fitted inhibition curve with a large enough effect in the signal ratio, with a control signal flat, not every such curve was filed as active; the % refers to the signal ratio;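 note: cells stimulated with 2 nM dexamethasone as agonist; % is set by controls: 0 for no effect and ±100 for the full control effect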)
Method in brief: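 Antagonist-mode qHTS: compound titrations added to GRE-bla HeLa cells, then dexamethasone 2 nM final; 18 h, 37 C. CCF4 FRET fluorescence normalized to dexamethasone and DMSO; IC50 from Hill fit.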

[3] = biological target: Peroxisome proliferator-activated receptor delta (Homo sapiens) (UniProt Q03181); experiment: qHTS assay for small molecule agonists of peroxisome proliferator-activated receptor delta signaling (AID 588534);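 note: 0% = DMSO basal wells and 100% = positive control agonist at 10 µM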
Method in brief: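 Reporter cells were plated and held 5 hrs at 37 C before compounds were added. After 18 hrs at 37 C, CCF4 dye was loaded for 2 hrs at RT and fluorescence measured.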

[4] = biological target: Peroxisome proliferator-activated receptor gamma (Homo sapiens) (UniProt P37231); experiment: qHTS assay for small molecule agonists of peroxisome proliferator-activated receptor gamma signaling (AID 588536; active = well fitted curve in the direction sought with a large enough effect in the signal ratio, with a control signal flat, not every such curve was filed as active; the % refers to the signal ratio;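 note: 0% = DMSO basal wells and 100% = rosiglitazone at 2 µM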)
Method in brief: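 PPAR-gamma-UAS-bla HEK293 cells in medium with 1% charcoal/dextran-treated FBS were exposed to compounds for 16 h at 37 C. Beta-lactamase activity was read with CCF4 substrate (405 nm excitation, 460/530 nm emission).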

[5] = biological target: Peroxisome proliferator-activated receptor gamma (Homo sapiens) (UniProt P37231); experiment: qHTS assay for small molecule antagonists of peroxisome proliferator-activated receptor gamma signaling (AID 588537; active = well fitted inhibition curve with a large enough effect in the signal ratio, with a control signal flat, not every such curve was filed as active; the % refers to the signal ratio;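 note: reporter cells co-stimulated with 50 nM rosiglitazone agonist during compound treatment; % of control where 0% means no effect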)
Method in brief: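 Inhibitors of agonist-stimulated UAS-bla reporter activity were sought in HEK293 cells; rosiglitazone (50 nM) defined full signal and DMSO baseline. Curves fitted to Hill model gave IC50 and efficacy.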

[6] = biological target: Vitamin D3 receptor (Homo sapiens) (UniProt P11473); experiment: qHTS assay for small molecule agonists of vitamin D receptor signaling (AID 588543);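 note: 0% = DMSO basal and 100% = reference agonist control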
Method in brief: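 Measured: β-lactamase reporter activity (CCF4, 405 nm excitation, 460/530 nm emission) in HEK293T VDR-UAS-bla cells after 16 h compound exposure at 37 °C. Normalization against 50 nM 1α,25-dihydroxyvitamin D3 and DMSO; Hill-fit EC50.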

[7] = qHTS assay for small molecule agonists of retinoid X receptor alpha signaling (AID 588544); details: HEK293T RXRa-UAS-bla, beta-lactamase reporter, 18 h; 530 nm emission;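 for activation: 0% = DMSO basal wells and 100% = reference agonist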
[8] = biological target: Retinoic acid receptor RXR-alpha (Homo sapiens) (UniProt P19793); experiment: as above
[9] = biological target: Thyroid hormone receptor beta (Homo sapiens) (UniProt P10828); experiment: qHTS assay for small molecule agonists of thyroid hormone receptor beta signaling (AID 588545);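 note: 0% = DMSO only and 100% = 10 nM T3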
Method in brief: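 TR-UAS-bla-GripTite HEK 293 cells in medium with 2% charcoal/dextran FBS, 0.1 mM NEAA and 1 mM sodium pyruvate were treated with titrated compounds for 18 hrs at 37 C. Beta-lactamase reporter was read with CCF4 dye (ex 405, em 460/530 nm); EC50 from Hill fits.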

[10] = qHTS assay for small molecule antagonists of retinoid X receptor alpha signaling (AID 588546; active = well fitted inhibition curve with a large enough effect in the signal ratio, with a control signal flat, not every such curve was filed as active; the % refers to the signal ratio;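 note: cells stimulated with 9-cis-retinoic acid as agonist; % is set by controls: 0 for no effect and ±100 for the full control effect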); details: HEK293T RXRa-UAS-bla, beta-lactamase ratio, antagonist mode; measured here: W530 green channel, cytotoxicity proxy
Method in brief: (§1)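 Beta-lactamase reporter inhibition, read as CCF4 fluorescence ratio (ex 405, em 460/530 nm) after 2 h at RT. HEK293T UAS-bla cells, 2500/well, were stimulated with 9-cis-RA at 500 or 100 nM final alongside test compound for 18 h at 37 C.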

[11] = biological target: Retinoic acid receptor RXR-alpha (Homo sapiens) (UniProt P19793); experiment: as above; details: HEK293T RXRa-UAS-bla, beta-lactamase ratio, antagonist mode
Method in brief: as §1

[12] = qHTS assay for small molecule activators of the p53 signaling pathway (AID 651743; active = well fitted activation curve with a large enough effect in the signal ratio, not every such curve was filed as active; the % refers to the signal ratio; note: series mostly up to about 92 µM; % of control where 0% means no effect); details: HCT-116 p53RE-bla, beta-lactamase FRET ratio, 16 h; activation: stronger effect = higher value
Method in brief: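 Screen for p53 pathway agonists uses stably transfected p53RE-bla HCT-116 cells, 4,000 per well, treated 16 h at 37 C with compounds in DMSO.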

[13] = qHTS assay for small molecule activators of the nuclear factor-kappa B (NF-kB) signaling pathway (AID 651749; active = well fitted activation curve with a large enough effect in the signal ratio; the % refers to the signal ratio; note: series mostly up to about 77 µM; % of control where 0% means no effect); details: NF-kB-bla ME-180 cells, beta-lactamase FRET ratio, 16 h; activation: stronger effect = higher value
Method in brief: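 Stably transfected ME-180 line; NF-kB response element upstream of beta-lactamase. Treatment: compound or DMSO, 16 hr. Detection: fluorescent FRET substrate.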

[14] = qHTS assay for environmental chemicals that activate the Aryl hydrocarbon Receptor (AhR) signaling pathway (AID 651777; active = well fitted curve in the direction sought with a large enough effect; an effect the other way counts as inactive or inconclusive; note: % of control where 0% means no effect; nearly all actives have a fitted effect of over 15% in size); details: 1A2-DRE human hepatoma cells, luciferase, 24 h; activation: stronger effect = higher value
Method in brief: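 Measured luciferase activity, read 30 min after One-Glo addition at room temperature, from human hepatoma cells bearing a dioxin response element–CYP1A2 promoter reporter and exposed to compound for 24 hr at 37 C.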

[15] = biological target: Peroxisome proliferator-activated receptor alpha (Homo sapiens) (UniProt Q07869); experiment: qHTS assay for small molecule agonists of the peroxisome proliferator-activated receptor alpha (PPARalpha) signaling pathway (AID 651778; active = well fitted curve in the direction sought with a large enough effect; an effect the other way counts as inactive or inconclusive; note: % of control where 0% means no effect); details: PathHunter PPARalpha complementation, chemiluminescence, 6 h; max response: stronger effect = higher value
Method in brief: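 Chemiluminescence from complemented enzyme reported PPARalpha activation in cells after 6 hr of compound treatment at 37 C. The detection reagent was incubated for 60 min at room temperature, and compounds were scored as agonists.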

[16] = qHTS assay for small molecule agonists of the antioxidant response element (ARE) signaling pathway measured by Nrf2-dependant transcriptional activity (AID 720636; active = well fitted curve in the direction sought with a large enough effect in the repeat runs; an effect the other way counts as inactive or inconclusive;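 note: HepG2 cells with an ARE-driven luciferase reporter; % of control where 0% means no effect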)
Method in brief: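 In HepG2 cells engineered with an Nrf2-responsive luciferase gene, ARE induction was quantified as luminescence after 16 hr compound treatment at 37 C.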

[17] = qHTS assay for small molecule agonists of the antioxidant response element (ARE) signaling pathway measured by Nrf2-dependant transcriptional activity - cell viability counter screen (AID 720653; active = well fitted curve in the direction sought with a large enough effect in the repeat runs; an effect the other way counts as inactive or inconclusive; note: potency is the fitted concentration of half-maximal effect); details: ARE-bla HepG2 viability, CellTiter-Glo ATP luminescence, 16 h; max response: stronger effect = lower value
Method in brief: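 Cytotoxicity counter screen: intracellular ATP quantified by CellTiter-Glo luminescence in the same ARE-bla HepG2 plates, after 16 h compound exposure and a 2 h beta-lactamase substrate step.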

[18] = qHTS assay for cell viability of HEK293 cells (AID 743288; active = well fitted curve in the direction sought with a large enough effect; an effect the other way counts as inactive or inconclusive; note: nearly all actives have a fitted effect of over 50% in size; note: potency is the fitted concentration of half-maximal effect); details: ATP luminescence (CellTiter-Glo), 18 h; max response: stronger effect = lower value
Method in brief: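 Luminescent ATP quantitation served as the viability read-out. Cells (parental HEK293, 2,000/well) received compounds after at least 5 h at 37 C and were exposed for 18 h before a 30 min room-temperature reagent step.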

[19] = biological target: Nuclear receptor subfamily 1 group I member 2 (Rattus norvegicus) (UniProt Q9R1A7); experiment: qHTS assay for small molecule activators of the rat pregnane X receptor (rPXR) signaling pathway (AID 651751; call rule not given here; note: 0% is about no effect); details: rPXR reporter cells, luciferase (One-Glo), 24 h
[20] = qHTS assay for small molecule activators of the human pregnane X receptor (PXR) signaling pathway (AID 720659; call rule not given here; note: 0% is about no effect)
[21] = biological target: Bile acid receptor (Homo sapiens) (UniProt Q96RI1); experiment: qHTS assay for small molecule agonists of farnesoid X receptor signaling (AID 588527); details: HEK293T FXR-UAS-bla, beta-lactamase ratio, 16 h; activation: stronger effect = higher value;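 note: series mostly up to about 77 µM; 0% = vehicle basal and 100% = reference agonist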
Method in brief: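 FXR-UAS-bla HEK293T, 10% dialyzed FBS; cpds up to 92 uM titration, 16 h 37 C; CCF4 dye 2 h RT; fluorescence. Normalized to chenodeoxycholic acid 100 uM (100%) and DMSO (0%); Hill fit gives EC50, efficacy.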

[22] = biological target: Nuclear receptor ROR-gamma (Homo sapiens) (UniProt P51449); experiment: qHTS assay for small molecule antagonists of the retinoid-related orphan receptor gamma (ROR-gamma) signaling pathway (AID 651802; active = well fitted curve in the direction sought with a large enough effect; an effect the other way counts as inactive or inconclusive; note: potency is the fitted concentration of half-maximal effect; nearly all actives have a fitted effect of over 60% in size)
Method in brief: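 Antagonism is scored as a fall in luminescence from a RORE-luciferase reporter in CHO cells expressing ROR under a TET-inducible promoter, measured 16hr after doxycycline induction in the presence of compound.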

[23] = qHTS assay for cell viability of the p53RE-bla HCT-116 cell line (AID 743292; active = well fitted curve in the direction sought with a large enough effect; an effect the other way counts as inactive or inconclusive; note: % is set by controls: 0 for no effect and ±100 for the full control effect; nearly all actives have a fitted effect of over 55% in size)
Method in brief: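 Intracellular ATP of p53RE-bla HCT-116 cells measured by luciferase luminescence following 16 h compound incubation at 37 C; DMSO-only wells served as vehicle controls.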

[24] = qHTS assay for small molecule antagonists of peroxisome proliferator-activated receptor delta signaling (AID 588535; active = well fitted inhibition curve with a large enough effect in the signal ratio, with a control signal flat, not every such curve was filed as active; the % refers to the signal ratio;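 for max response: cells co-treated with a PPAR-delta agonist as stimulator during compound exposure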); details: HEK293T PPARd-UAS-bla, beta-lactamase FRET ratio, 18 h; 460 nm channel
Method in brief: (§2)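 Cell-based beta-lactamase assay in antagonist mode: 4000 HEK293T PPAR-delta-UAS-bla cells per well, 5 hr preincubation then 18 hr compound incubation at 37 C. IC50 obtained by Hill equation fitting.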

[25] = biological target: Peroxisome proliferator-activated receptor delta (Homo sapiens) (UniProt Q03181); experiment: as above
Method in brief: as §2

[26] = biological target: Vitamin D3 receptor (Homo sapiens) (UniProt P11473); experiment: qHTS assay for small molecule antagonists of vitamin D receptor signaling (AID 588541);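 note: receptor activated by calcitriol during compound treatment; series mostly up to about 77 µM; % is set by controls: 0 for no effect and ±100 for the full control effect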
Method in brief: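 Antagonist-mode beta-lactamase reporter assay: HEK293T VDR-UAS-bla cells were exposed to titrated compound alongside 1-alpha,25-dihydroxyvitamin D3 at 3 nM final for 16 h. Values were normalized to the 50 nM agonist control and DMSO basal, with IC50 and efficacy from Hill equation fits.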

[27] = biological target: Thyroid hormone receptor beta (Homo sapiens) (UniProt P10828); experiment: qHTS assay for small molecule antagonists of thyroid hormone receptor beta signaling (AID 588547; active = well fitted inhibition curve with a large enough effect in the signal ratio, with a control signal flat, not every such curve was filed as active; the % refers to the signal ratio;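 note: cells stimulated with 0.4 nM T3 agonist during compound exposure; series mostly up to about 77 µM; % is set by controls: 0 for no effect and ±100 for the full control effect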); details: TR-UAS-bla HEK293, beta-lactamase ratio, antagonist mode, 18 h
Method in brief: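 Inhibition of T3-driven (0.4nM final) beta-lactamase reporter activity was measured over 0.59 nM to 92 uM compound after 18 h at 37 C. The cells were GripTite HEK293 TR-UAS-bla in charcoal/dextran-stripped serum, with CCF4 ratio read-out and IC50 from Hill fits.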

[28] = biological target: Cytochrome P450 3A4 (Homo sapiens) (UniProt P08684); experiment: qHTS Assay for Activators of Cytochrome P450 3A4 (AID 885; active = well fitted curve in the direction sought with a large enough effect; an effect the other way counts as inactive or inconclusive; note: nearly all actives have a fitted effect of over 65% in size)
Method in brief: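 20nM CYP3A4 + 25uM Luciferin-PPXE (=KM), 200mM KPO4; cpd 10 min RT; NADPH regen, 60 min RT; stop w/ detection buffer, 20 min; luminescence. Normalized to 57 uM ketoconazole.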

[29] = qHTS assay for small molecule agonists of the antioxidant response element (ARE) signaling pathway (AID 651741; active = well fitted activation curve with a large enough effect in the signal ratio; the % refers to the signal ratio; note: potency is the fitted concentration of half-maximal effect)
Method in brief: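 Seeding 2,000 ARE-bla HepG2 cells per well preceded a 5 h incubation at 37 C/5% CO2 and a 16 h compound exposure at 37 C. Beta-lactamase reporter activity was then quantified by fluorescence after 2 h with LiveBLAzer B/G FRET substrate.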

[30] = biological target: Cytochrome P450 3A4 (Homo sapiens) (UniProt P08684); experiment: qHTS Assay for Inhibitors and Substrates of Cytochrome P450 3A4 (AID 884; active = well fitted curve in the direction sought with a large enough effect; an effect the other way counts as inactive or inconclusive; note: potency is the fitted concentration of half-maximal effect; nearly all actives have a fitted effect of over 50% in size)
Method in brief: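 20 nM human CYP3A4 with 25 uM Luciferin-PPXE (at KM) in 200 mM KPO4, preincubated 10 min with compound; NADPH regeneration started a 60 min RT reaction. Luciferin detected by luminescence, normalized to 57 uM ketoconazole as full inhibition.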

Thyroid hormone receptor beta (Homo sapiens), sequence (P10828 whole entry, looked up): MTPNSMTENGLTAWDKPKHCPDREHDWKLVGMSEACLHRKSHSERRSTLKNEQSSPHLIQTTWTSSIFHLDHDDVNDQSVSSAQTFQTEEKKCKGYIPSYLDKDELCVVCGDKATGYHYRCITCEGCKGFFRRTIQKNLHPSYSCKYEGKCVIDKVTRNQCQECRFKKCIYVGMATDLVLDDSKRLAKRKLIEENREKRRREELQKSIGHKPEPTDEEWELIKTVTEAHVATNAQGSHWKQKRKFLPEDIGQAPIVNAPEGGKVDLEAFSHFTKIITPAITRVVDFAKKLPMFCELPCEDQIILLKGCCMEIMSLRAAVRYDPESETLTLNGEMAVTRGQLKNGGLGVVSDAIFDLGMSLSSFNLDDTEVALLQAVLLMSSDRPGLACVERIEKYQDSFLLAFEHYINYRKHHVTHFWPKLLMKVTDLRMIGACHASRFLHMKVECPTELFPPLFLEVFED
Vitamin D3 receptor (Homo sapiens), sequence (P11473 whole entry, looked up): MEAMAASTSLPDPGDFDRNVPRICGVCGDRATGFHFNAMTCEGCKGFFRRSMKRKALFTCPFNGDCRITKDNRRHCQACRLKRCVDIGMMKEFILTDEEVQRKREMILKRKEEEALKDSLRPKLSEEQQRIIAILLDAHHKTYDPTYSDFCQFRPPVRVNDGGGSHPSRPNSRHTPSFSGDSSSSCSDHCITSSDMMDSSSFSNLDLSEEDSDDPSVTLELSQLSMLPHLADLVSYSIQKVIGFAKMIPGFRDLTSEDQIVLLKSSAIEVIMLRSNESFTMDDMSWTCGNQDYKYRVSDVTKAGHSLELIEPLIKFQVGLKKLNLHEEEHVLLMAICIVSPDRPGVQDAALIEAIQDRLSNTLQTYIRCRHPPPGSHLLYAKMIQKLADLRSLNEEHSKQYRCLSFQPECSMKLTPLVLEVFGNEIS
Glucocorticoid receptor (Homo sapiens), sequence (P04150 whole entry, looked up): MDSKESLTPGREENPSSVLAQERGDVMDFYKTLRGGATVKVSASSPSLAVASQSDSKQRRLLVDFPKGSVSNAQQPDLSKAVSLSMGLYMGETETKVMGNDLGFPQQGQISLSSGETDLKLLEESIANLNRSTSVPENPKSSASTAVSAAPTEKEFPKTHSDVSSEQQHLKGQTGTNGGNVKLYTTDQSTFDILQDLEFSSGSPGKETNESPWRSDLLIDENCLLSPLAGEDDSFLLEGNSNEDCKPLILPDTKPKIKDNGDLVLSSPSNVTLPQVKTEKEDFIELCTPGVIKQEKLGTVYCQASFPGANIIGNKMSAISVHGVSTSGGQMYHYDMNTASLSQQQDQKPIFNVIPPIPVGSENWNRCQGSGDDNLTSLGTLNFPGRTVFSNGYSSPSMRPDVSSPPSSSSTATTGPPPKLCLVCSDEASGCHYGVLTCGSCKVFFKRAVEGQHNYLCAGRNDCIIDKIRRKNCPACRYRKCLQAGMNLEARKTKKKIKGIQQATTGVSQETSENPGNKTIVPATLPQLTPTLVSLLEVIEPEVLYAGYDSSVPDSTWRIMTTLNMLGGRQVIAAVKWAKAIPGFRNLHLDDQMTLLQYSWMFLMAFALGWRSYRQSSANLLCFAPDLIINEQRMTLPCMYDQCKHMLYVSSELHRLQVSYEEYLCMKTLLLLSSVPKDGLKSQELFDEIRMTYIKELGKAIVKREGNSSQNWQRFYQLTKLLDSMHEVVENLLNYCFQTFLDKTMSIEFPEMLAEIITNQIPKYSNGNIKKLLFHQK
Bile acid receptor (Homo sapiens), sequence (Q96RI1 whole entry, looked up): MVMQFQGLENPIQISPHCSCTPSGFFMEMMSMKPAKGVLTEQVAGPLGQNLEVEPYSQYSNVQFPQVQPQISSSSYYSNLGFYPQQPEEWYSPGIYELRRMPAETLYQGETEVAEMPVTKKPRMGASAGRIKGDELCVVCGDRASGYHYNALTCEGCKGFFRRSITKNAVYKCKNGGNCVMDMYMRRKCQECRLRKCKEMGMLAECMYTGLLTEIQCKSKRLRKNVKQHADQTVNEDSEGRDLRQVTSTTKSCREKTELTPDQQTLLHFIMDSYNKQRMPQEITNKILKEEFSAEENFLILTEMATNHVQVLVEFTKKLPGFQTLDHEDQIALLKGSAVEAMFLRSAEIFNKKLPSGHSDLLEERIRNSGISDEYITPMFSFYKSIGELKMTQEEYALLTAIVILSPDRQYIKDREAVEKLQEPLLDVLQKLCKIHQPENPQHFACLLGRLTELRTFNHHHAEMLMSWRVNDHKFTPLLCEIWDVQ
Peroxisome proliferator-activated receptor alpha (Homo sapiens), sequence (Q07869 whole entry, looked up): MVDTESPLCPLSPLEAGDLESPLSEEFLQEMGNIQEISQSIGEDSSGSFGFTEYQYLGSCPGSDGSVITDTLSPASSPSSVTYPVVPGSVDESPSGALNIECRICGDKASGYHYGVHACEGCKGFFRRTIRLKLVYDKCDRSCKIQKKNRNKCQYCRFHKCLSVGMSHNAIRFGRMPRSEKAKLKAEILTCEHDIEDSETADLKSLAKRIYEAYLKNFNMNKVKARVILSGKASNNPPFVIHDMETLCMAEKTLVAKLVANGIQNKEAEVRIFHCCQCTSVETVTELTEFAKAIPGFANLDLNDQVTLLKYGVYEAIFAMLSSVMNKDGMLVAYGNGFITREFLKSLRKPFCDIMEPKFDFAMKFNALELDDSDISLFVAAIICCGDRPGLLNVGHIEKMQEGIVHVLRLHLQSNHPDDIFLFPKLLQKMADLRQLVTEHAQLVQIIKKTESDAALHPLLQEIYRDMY
Cytochrome P450 3A4 (Homo sapiens), sequence (P08684 whole entry, looked up): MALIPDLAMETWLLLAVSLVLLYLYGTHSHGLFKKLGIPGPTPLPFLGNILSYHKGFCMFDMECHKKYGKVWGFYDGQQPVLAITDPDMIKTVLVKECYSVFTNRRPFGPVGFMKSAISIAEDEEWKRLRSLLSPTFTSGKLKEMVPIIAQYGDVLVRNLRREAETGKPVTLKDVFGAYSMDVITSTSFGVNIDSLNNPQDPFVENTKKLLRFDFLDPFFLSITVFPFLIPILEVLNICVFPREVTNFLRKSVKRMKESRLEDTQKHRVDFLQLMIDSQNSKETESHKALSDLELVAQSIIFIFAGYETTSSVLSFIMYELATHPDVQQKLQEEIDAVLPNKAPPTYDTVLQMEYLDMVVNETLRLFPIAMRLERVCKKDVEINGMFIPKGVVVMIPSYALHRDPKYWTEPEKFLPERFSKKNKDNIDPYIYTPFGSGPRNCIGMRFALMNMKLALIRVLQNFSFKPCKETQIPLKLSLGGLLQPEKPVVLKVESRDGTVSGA
Retinoic acid receptor RXR-alpha (Homo sapiens), sequence (P19793 whole entry, looked up): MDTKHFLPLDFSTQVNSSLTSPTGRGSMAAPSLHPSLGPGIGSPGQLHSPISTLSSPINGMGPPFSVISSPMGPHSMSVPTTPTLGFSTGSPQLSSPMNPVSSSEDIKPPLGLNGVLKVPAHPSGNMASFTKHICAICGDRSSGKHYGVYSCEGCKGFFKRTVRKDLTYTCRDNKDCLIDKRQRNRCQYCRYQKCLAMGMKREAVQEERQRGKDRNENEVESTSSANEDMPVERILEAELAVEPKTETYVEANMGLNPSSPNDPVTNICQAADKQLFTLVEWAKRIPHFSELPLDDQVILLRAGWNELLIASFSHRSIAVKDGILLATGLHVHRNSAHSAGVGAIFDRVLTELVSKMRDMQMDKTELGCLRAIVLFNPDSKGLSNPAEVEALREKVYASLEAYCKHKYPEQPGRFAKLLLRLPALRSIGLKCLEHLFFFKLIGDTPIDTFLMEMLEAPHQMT
Peroxisome proliferator-activated receptor delta (Homo sapiens), sequence (Q03181 whole entry, looked up): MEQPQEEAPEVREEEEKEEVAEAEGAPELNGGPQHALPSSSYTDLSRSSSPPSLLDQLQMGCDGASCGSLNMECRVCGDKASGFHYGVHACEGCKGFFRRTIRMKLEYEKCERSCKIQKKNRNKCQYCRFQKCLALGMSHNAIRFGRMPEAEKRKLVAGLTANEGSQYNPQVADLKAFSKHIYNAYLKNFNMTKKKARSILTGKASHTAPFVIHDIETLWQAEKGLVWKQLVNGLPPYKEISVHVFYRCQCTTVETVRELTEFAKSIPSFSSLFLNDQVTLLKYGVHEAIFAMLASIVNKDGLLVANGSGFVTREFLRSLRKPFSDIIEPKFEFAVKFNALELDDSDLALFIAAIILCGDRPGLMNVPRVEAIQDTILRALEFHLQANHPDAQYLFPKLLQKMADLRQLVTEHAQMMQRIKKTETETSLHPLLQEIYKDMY
Peroxisome proliferator-activated receptor gamma (Homo sapiens), sequence (P37231 whole entry, looked up): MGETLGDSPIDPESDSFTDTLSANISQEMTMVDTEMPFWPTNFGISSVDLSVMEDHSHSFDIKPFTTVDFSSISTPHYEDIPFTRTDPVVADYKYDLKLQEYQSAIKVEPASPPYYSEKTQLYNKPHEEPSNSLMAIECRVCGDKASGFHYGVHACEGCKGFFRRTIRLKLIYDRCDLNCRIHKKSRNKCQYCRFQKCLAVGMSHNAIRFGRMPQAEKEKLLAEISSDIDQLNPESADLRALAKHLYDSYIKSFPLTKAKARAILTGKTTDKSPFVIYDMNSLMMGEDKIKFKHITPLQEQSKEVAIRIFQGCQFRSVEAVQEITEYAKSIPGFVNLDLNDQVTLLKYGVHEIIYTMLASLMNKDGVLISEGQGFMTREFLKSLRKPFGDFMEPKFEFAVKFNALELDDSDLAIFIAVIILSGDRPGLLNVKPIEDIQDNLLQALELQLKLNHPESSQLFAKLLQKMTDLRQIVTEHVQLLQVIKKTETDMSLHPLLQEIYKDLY
Nuclear receptor subfamily 1 group I member 2 (Rattus norvegicus), sequence (Q9R1A7 whole entry, looked up): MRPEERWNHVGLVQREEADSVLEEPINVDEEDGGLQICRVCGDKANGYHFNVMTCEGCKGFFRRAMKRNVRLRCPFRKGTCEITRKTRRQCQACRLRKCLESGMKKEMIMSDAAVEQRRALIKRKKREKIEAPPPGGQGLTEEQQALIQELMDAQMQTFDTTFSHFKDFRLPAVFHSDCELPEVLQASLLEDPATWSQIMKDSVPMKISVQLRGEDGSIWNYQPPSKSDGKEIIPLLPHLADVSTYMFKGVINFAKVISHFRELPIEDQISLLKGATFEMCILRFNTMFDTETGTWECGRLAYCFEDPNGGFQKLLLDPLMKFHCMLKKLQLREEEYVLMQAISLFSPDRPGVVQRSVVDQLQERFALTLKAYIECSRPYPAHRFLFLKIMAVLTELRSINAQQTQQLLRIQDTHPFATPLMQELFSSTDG

CCCCOC(=O)[C@@H](C)Oc1ccc(Oc2ccc(C#N)cc2F)cc1
13.4%: max response [10]
inactive: activation [1] -11.2% | Potency [2] | outcome [3] | Potency [4] | Potency [5] | outcome [6] | Potency [8] | Potency [9] | max response [11] 12.7% | activation [12] -5.96% | activation [13] 0.919% | activation [14] -2.2% | max response [15] 5.77% | Potency [16] | max response [17] -7.64% | max response [18] 2.82% | max response [19] 1.04% | outcome [20]
10.2%: max response [7]

CC(C)(C)C(=O)C1C(=O)c2ccccc2C1=O
active: Potency [22] 21.1 µM
inactive: activation [21] 1.07%

[Cu+2].[O-]c1cccc2cccnc12.[O-]c1cccc2cccnc12
inactive: activation [21] -9.69% | outcome [6] | Potency [9] | activation [12] -8.29% | activation [14] -12.2% | max response [15] -9.55% | Potency [16] | Potency [23] | outcome [20]
active: Potency [17] 11.2 µM | Potency [18] 31.6 µM

C1=Cc2cccc3cccc1c23
-1.47%: max response [24]
inactive: activation [1] -9.46% | Potency [2] | outcome [3] | Potency [25] | Potency [4] | Potency [5] | Potency [26] | outcome [6] | Potency [8] | Potency [9] | activity change % (negative = inhibition) [27] 1.99% | activation [12] -6.25% | activation [13] 0.838% | activation [14] 0.26% | max response [15] 3.92% | Potency [16] | max response [17] -6.24% | max response [18] -13.5% | Potency [23] | max response [19] 3.17%

Cc1cc([N+](=O)[O-])ccc1N
inactive: Potency [28] | activation [21] -0.935% | outcome [3]

c1ccc(-c2ccc(-c3ccccc3)cc2)cc1
inactive: activation [21] 2.41% | outcome [3]
active: Potency [29] 19.3 µM

CC(=O)OCc1ccc2c(c1)OCO2
inactive: Potency [28] | activation [21] -1.12%
active: Potency [30] 10 µM
